# HT1080-NT tox = kills 2HG-producing HT-1080-NT fibrosarcoma cells | HT-1080-NT fibrosarcoma viability, CellTiter-Glo ATP luminescence, 48 h | Potency, µM (highest dose often 46.1 µM), for the others: at the top dose activity, negative = less viability, actives largely listed as cytotoxic | 360,000 tested, 1.6% active;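 further: NT is the 2HG producing partner of a matched IDH1 knockdown line; 0% = DMSO-treated cells and -100% = media-only wells without cells; nearly all actives have a fitted effect of over 55% in size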
#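 750 cells/well, RPMI + 5% FBS; 2 h settle, compound pin-transfer, 48 h at 37 degrees C. CellTiter-Glo 10 min RT, luminescence. Normalized to DMSO and media-only wells.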
# KB-V1 MDR tox = kills drug-selected multidrug resistant KB-V1 cells. Potency, µM (doses to about 46.1 µM), actives largely listed as cytotoxic. KB-V1 MDR cells viability, CellTiter-Glo, 72 h. 400,000 tested, 3.4% active; further: on the % scale 0 is the no-effect control and ±100 the full control effect; nearly all actives have a fitted effect of over 60% in size
#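 Following 72 h at 37 degrees C with compound, KB-V1 cell viability was read by CellTiter-Glo luminescence, medium being phenol-red-free DMEM plus 10% FBS; concentration-response parameters came from normalized, curve-fitted qHTS data.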
# HT1080 IDH1KD tx = kills HT-1080 cells with IDH1 knockdown; HT-1080 IDH1 knockdown viability, ATP luminescence, 48 h; Potency, µM (top dose mostly 46.1 µM), for inactives: at the highest dose activity, negative = toxicity, usual class: cytotoxic; 360,000 tested, 2% active;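 further: 0% = DMSO wells and -100% = cell-free medium wells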
#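 % activity derives from luminescence (CellTiter-Glo), normalised to DMSO and no-cell wells. HT-1080-IDH1KD cells, 750/well, had 48 h compound exposure at 37 °C.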
# KB-3-1 cytotox = KB-3-1 parental cell cytotoxicity; KB-3-1 viability, CellTiter-Glo ATP luminescence, 72 h; 400,000 tested, 1.4% active; Potency, µM (highest dose often 46.1 µM), usual class: cytotoxic; further: on the % scale 0 is the no-effect control and ±100 the full control effect; nearly all actives have a fitted effect of over 60% in size
#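 KB-3-1 cells, DMEM (no phenol red) + 10% FBS; compound by pin transfer, 72 h, 37 °C. Readout: CellTiter-Glo luminescence after 10 min. Data normalized, curve-fitted.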
# SW480 rereplic = DNA re-replication induction in SW480 cells; SW480 DNA re-replication, Hoechst DNA content imaging, 48 h; Potency, µM (series often up to 46.1 µM), for the others: top-dose re-replication activation, most hits filed as activators; 340,000 tested, 1.8% active; AID 624297; further: % of control where 0% means no effect; nearly all actives have a fitted effect of over 55% in size
#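 Image-based read-out: total Hoechst fluorescence of nuclei (405 nm excitation, 500-530 nm emission), with hits raising the fraction of high-intensity nuclei. SW480 colon cells incubated 48 hr with compounds at 37 C.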
# MCF10A rerep = inducers of DNA re-replication in MCF 10A breast cells; MCF 10A DNA re-replication, Hoechst nuclear intensity, 48 h; Potency, µM (top dose mostly 46.1 µM), without a hit: at the highest dose activity, positive = re-replication, hits mostly activators; 350,000 tested, 2.9% active; AID 624296; further: % of control where 0% means no effect; nearly all actives have a fitted effect of over 50% in size
# * hit, by the source's call; i = inactive; u = inconclusive; x = no result shown. The list is not random: actives were taken first. Their share in the collection is about 7.9%. The call rests on the fitted dose curve; in most records, active means well fitted curve in the direction sought with a large enough effect; inconclusive means small, poorly fitted or top-dose-only effect, or another doubt; inactive means no such curve, though single readings can be large; an effect the other way counts as inactive or inconclusive. Potency means the concentration at half of the fitted maximal effect.
SMILES,HT1080-NT tox,KB-V1 MDR tox,HT1080 IDH1KD tx,KB-3-1 cytotox,SW480 rereplic,MCF10A rerep
O=S(=O)(c1ccc(F)cc1)c1snnc1-c1ccccc1,6.51µM*,i,u,13µM*,52.4%,7.31µM*
O=C(OCc1ccco1)c1cccnc1,7.2%,i,1.3%,i,u,13µM*
COc1ccc2[nH]c(C)c(CCNC(=S)Nc3cc(C)ccc3C)c2c1,-17.0%,i,1.0%,i,16.4µM*,u
O=C(N/N=C/c1ccccc1O)c1ccc2c(c1)OCO2,u,i,u,u,u,u
CCOC(=O)[C@]12CCCC=C1N(Cc1ccco1)C(=O)[C@H](CC(=O)N1CCN(C(=O)c3ccco3)CC1)C2,24.7%,i,13.2%,i,x,x
CCCCn1c(CNC(=O)c2cccs2)nc2ccccc21,7.6%,u,-7.4%,u,-3.0%,2.9%
CCNC(=O)NC(=O)CSc1nc2ccccc2n1CC(C)C,5.3%,2.91µM*,7.9%,i,-3.4%,5.1%
Clc1cccc(Cl)c1COn1nnc2ccccc21,u,u,u,i,u,u
CCOc1ccc(S(=O)(=O)Oc2ccc3ccccc3c2)cc1,-7.2%,u,-18.5%,u,-1.3%,u
O=C(Nc1cccc(C(F)(F)F)c1)c1cc(CN2CCOCC2)on1,x,i,x,i,x,x
CCN(CC(=O)Nc1ccc(OC)cc1)C(=O)Cc1coc2cc(C)c(C)cc12,-1.0%,16.4µM*,-7.3%,i,-0.7%,-0.6%
CCC(=O)N1CCN(c2ccccc2NC(=O)Cc2ccc(Cl)cc2)CC1,-18.3%,i,-28.0%,i,-7.3%,-5.8%
CCCN(CCC)C(=O)Cn1c(=O)n(-c2cccc(C)c2)c(=O)c2c1c1cc(OC)ccc1n2C,x,i,x,i,x,x
CCCCN(CCCC)S(=O)(=O)c1ccc(NC(=O)c2ccc([N+](=O)[O-])cc2Cl)cc1,-29.8%,16.4µM*,u,u,0.3%,-2.3%
CSC(=S)NN=C(C)c1cccc(C)n1,-26.3%,u,u,u,0.366µM*,u
CCc1ccccc1NS(=O)(=O)c1ccc2c(c1)CC(=O)N2,x,i,x,i,x,x
CCN1CCN(Cc2ccc(NC(=O)c3ccc(C)c(NC(=O)c4c[nH]c5cc(C(F)(F)F)ccc5c4=O)c3)cc2C(F)(F)F)CC1,3.26µM*,u,3.26µM*,2.31µM*,1.84µM*,11.6µM*
CCCCn1c(SCc2nc(N)nc(N3CCCCC3)n2)nc2c1c(=O)n(C)c(=O)n2C,16.2%,8.2µM*,12.0%,i,u,-43.4%
COc1ccc(OC)c(NC(=O)COC(=O)c2c3c(nc4ccccc24)CCCC3)c1,u,25.9µM*,u,25.9µM*,1.2%,u
Cc1ccc(C(=O)Nc2ccc(Br)cc2)cc1S(=O)(=O)NCc1ccccc1,x,i,x,u,x,x
O=C(NCc1cccnc1)C1CCN(Cc2cc3ccccc3n2Cc2cccc(Cl)c2)CC1,x,i,x,i,x,x
CCCCN(C)CCCNC(=O)c1ccc2nc(N3CCCCC3)sc2c1,x,i,x,i,x,x
CCN(CC(=O)Nc1ccc2c(c1)OCCO2)S(=O)(=O)c1ccc(C)cc1,9.2%,16.4µM*,4.5%,i,-4.0%,12.5%
N#Cc1cn(-c2ccccc2)nc1-c1ccc2c(c1)OCCO2,11.8%,i,10.0%,i,-3.3%,10.3µM*
Cc1cc2c(n1-c1ccc(Br)cc1)CC(C)(C)CC2=O,9.5%,25.9µM*,7.0%,i,1.2%,2.9%
SMILES,HT1080-NT tox,KB-V1 MDR tox,HT1080 IDH1KD tx,KB-3-1 cytotox,SW480 rereplic,MCF10A rerep
Cc1cc(C(C)(C)C)cc(C)c1S(=O)(=O)N1CC(=O)Nc2ccccc21,-28.9%,i,u,i,u,18.4µM*
CCOc1ccc(NS(=O)(=O)c2cc(NC(=O)c3cccc(C)c3)ccc2Cl)cc1,u,i,25.9µM*,u,u,u
CC(C)=NNC(=O)c1c(O)c2ccccc2[nH]c1=O,u,i,-0.7%,i,11.2%,9.2µM*
O=C/C=C/c1c(-c2ccccc2)cc2oc3ccccc3cc1-2,-29.0%,u,20.6µM*,u,u,8.2µM*
CC1(C)N=C(N)N=C(N)N1c1ccc(OCCCOc2ccccc2)c(Cl)c1,u,i,2.06µM*,u,5.0%,u
O=C(CNC(=O)c1ccccc1)N/N=C/c1cc(Br)ccc1O,u,u,16.4µM*,u,u,12.9%
COc1ccc(C)cc1NC(=O)CSc1nc(=O)n(Cc2ccccn2)c2c1CCC2,x,i,x,i,x,x
CC(C)(C)C1CCC(CN2C(Nc3ccccc3)=NC[C@@H]2Cc2ccccc2)CC1 (stereo not given in full),-17.0%,18.4µM*,-25.0%,u,u,4.3%
Cc1oc(-c2ccc(Cl)cc2)nc1CN1CCC(C(=O)NCC2CCCO2)CC1 (stereo not given),-10.0%,u,-8.0%,i,10.2%,-2.6%
CCCC[C@H]1COCCS(=O)(=O)N1Cc1ccc(C)cc1,-2.0%,16.4µM*,-5.6%,16.4µM*,-5.0%,-0.9%
COc1cc(CN2CCC(C(=O)NC(c3ccc(F)cc3)c3ncccc3C)CC2)cc(OC)c1 (stereo not given),-17.8%,i,-25.2%,i,x,x
COc1cccc(NC(=O)c2ccccc2OCc2c(C)noc2C)c1,7.2%,u,5.1%,i,-7.7%,1.3%
CCc1ccccc1NC(=O)C1CCCN(C(=O)c2cnn(-c3ccccc3)c2-n2cccc2)C1 (stereo not given),x,i,x,i,x,x
COc1ccc(OC)c(/C=C/C(=O)c2ccc3c(c2)OCCO3)c1,u,u,u,u,7.5%,20.6µM*
COc1ccc(-c2oc3ncnc(NCCN4CCOCC4)c3c2-c2ccc(OC)cc2)cc1,0.9%,u,-1.5%,u,7.8%,u
CCCCCCCCCC[n+]1cccc(Br)c1,x,i,x,u,x,x
COC(=O)Cc1c(CSc2ccccc2)oc2ccc(O)c(CN(C)C)c12,0.4%,i,4.7%,i,-1.9%,u
O=S(=O)(Oc1ccccc1)c1ccc(Cl)c(Cl)c1,25.1%,u,20.0%,i,-8.9%,-15.1%
COc1ccc(CN(C)C(=O)/C=C/c2ccc(S(=O)(=O)N3CCCCCC3)cc2)cc1,-11.1%,3.26µM*,-6.8%,u,16.7%,u
Cc1ccc2nc(Cl)c(/C=N/NC(=O)[C@H]3C[C@@H]3c3ccccc3)cc2c1,18.6%,i,17.6%,i,u,8.2µM*
COc1ccccc1NC(=O)C1=C(C)Nc2nc(SCc3ccccc3Cl)nn2C1c1ccccn1 (stereo not given),x,i,x,i,x,x
CCNC(=O)c1cc2c(c(-c3cccc(-c4cccnc4)c3)n1)[C@H](CCO)N(S(C)(=O)=O)C2,u,u,2.31µM*,2.91µM*,x,x

# Screening data (PubChem)
